Measurements reported in PubChem BioAssay (Tox21).
A number with no mark means an inactive call. Where a call stands in place of a potency, no number is given. Calls of active or inactive are those of the source. Unless noted, the call rests on the fitted dose curve; in most records, active means well fitted curve in the direction sought with a large enough effect in the repeat runs; inconclusive means weak or mixed curves; inactive means no such curve, though single readings can be large; an effect the other way counts as inactive or inconclusive.

Experiments:
[1] = qHTS assay to identify small molecule antagonists of the thyroid receptor (TR) signaling pathway (AID 743065); further: nearly all actives have a fitted effect of over 55% in size; further: potency means the concentration at half of the fitted maximal effect
In short: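 GH3.TRE-Luc rat pituitary cells carrying two TR response elements driving luciferase were plated for 4 h, given compound plus 1 nM T3 (final), and incubated 23.5 h at 37 C. ONE-Glo luminescence measured reporter inhibition; CellTiter-Fluor fluorescence tracked cytotoxicity.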

[2] = system: thyroid hormone receptor (rat, GH3 cells); assay: qHTS assay to identify small molecule agonists of the thyroid receptor (TR) signaling pathway (AID 743066; calls by dose curve)
[3] = qHTS assay to identify small molecule antagonists of the estrogen receptor alpha (ER-alpha) signaling pathway - cell viability counter screen (AID 743074; calls by dose curve; further: nearly all actives have a fitted effect of over 45% in size)
[4] = qHTS assay to identify small molecule antagonists of the estrogen receptor alpha (ER-alpha) signaling pathway using the BG1 cell line - cell viability counter screen (AID 743081);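 further: compound given together with 17beta-estradiol as the ER stimulus; nearly all actives have a fitted effect of over 45% in size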; further: potency means the concentration at half of the fitted maximal effect
Aromatase (Homo sapiens) = Aromatase (Homo sapiens) (UniProt P11511); assay: qHTS assay to identify aromatase inhibitors (AID 743083); further: nearly all actives have a fitted effect of over 55% in size
Aromatase (Homo sapiens), sequence (P11511 whole entry, looked up): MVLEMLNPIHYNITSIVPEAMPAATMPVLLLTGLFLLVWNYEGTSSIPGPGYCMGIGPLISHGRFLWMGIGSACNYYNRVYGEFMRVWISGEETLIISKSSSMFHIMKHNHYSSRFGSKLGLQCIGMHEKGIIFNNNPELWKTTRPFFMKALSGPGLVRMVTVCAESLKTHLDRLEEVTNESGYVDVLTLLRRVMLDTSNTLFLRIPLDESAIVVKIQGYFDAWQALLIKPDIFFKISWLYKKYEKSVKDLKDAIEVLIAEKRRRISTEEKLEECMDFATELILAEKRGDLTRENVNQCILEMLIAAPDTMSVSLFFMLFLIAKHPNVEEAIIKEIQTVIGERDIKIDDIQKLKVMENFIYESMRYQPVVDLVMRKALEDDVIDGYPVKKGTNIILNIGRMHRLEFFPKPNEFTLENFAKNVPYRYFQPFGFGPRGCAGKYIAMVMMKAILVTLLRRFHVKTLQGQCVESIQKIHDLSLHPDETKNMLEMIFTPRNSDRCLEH

[5] = qHTS assay to identify aromatase inhibitors - cell viability counter screen (AID 743084);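 further: cells stimulated with testosterone during compound exposure; nearly all actives have a fitted effect of over 55% in size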
[6] = target: Aryl hydrocarbon receptor (Homo sapiens) (UniProt P35869); assay: qHTS assay to identify small molecule that activate the aryl hydrocarbon receptor (AhR) signaling pathway (AID 743085); further: nearly all actives have a fitted effect of over 15% in size; further: potency means the concentration at half of the fitted maximal effect;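 on activation: HG2L7.5c1 human HepG2 liver cells with stably integrated DRE-driven firefly reporter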
Aryl hydrocarbon receptor (Homo sapiens), sequence (P35869 whole entry, looked up): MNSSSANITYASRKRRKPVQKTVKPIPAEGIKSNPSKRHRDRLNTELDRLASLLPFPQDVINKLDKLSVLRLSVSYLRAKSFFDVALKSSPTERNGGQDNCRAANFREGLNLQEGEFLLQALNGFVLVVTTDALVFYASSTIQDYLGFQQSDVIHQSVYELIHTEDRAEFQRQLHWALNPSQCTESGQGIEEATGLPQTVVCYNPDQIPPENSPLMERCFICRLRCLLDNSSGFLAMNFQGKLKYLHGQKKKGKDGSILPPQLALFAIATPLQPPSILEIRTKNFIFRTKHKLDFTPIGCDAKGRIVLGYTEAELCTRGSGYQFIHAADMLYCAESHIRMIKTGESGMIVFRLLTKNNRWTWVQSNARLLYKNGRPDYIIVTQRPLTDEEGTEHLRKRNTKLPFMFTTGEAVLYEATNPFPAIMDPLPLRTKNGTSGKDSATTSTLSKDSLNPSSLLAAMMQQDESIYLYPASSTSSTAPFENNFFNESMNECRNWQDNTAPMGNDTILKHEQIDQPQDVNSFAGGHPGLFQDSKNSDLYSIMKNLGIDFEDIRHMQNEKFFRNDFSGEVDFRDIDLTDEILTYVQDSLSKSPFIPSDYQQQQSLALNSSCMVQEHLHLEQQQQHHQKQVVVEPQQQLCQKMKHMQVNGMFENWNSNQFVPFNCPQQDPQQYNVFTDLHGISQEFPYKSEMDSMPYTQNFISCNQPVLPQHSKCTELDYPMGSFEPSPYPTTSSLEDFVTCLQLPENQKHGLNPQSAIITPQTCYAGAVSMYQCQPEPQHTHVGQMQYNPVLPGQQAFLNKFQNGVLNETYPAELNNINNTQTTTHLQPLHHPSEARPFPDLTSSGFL
In short: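 Compounds were tested in HepG2 hepatocellular carcinoma cells harbouring a stably integrated luciferase gene under control of 20 DREs. Increased reporter signal after 24 h treatment at 37C was taken as AhR activation.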

[7] = qHTS assay to identify small molecule that activate the aryl hydrocarbon receptor (AhR) signaling pathway - cell viability counter screen (AID 743086); further: nearly all actives have a fitted effect of over 45% in size; further: potency means the concentration at half of the fitted maximal effect
In short: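 HepG2-AhR-luc (HG2L7.5c1) cells, 4000/well, were preincubated 5 h at 37C, exposed to compound in qHTS format for 24 hr at 37C, then given CellTiter-Fluor for 30 min; viability was read as fluorescence in the reporter wells.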

[8] = target: Peroxisome proliferator-activated receptor gamma (Homo sapiens) (UniProt P37231); assay: qHTS assay to identify small molecule agonists of the peroxisome proliferator-activated receptor gamma (PPARg) signaling pathway (AID 743094; active means well fitted activation curve with a large enough effect in the signal ratio in the repeat runs, not every such curve was filed as active; inconclusive means weak or mixed curves, or effect the other way; inactive means no such curve, though single readings can be large or run the other way; the % refers to the signal ratio)
Peroxisome proliferator-activated receptor gamma (Homo sapiens), sequence (P37231 whole entry, looked up): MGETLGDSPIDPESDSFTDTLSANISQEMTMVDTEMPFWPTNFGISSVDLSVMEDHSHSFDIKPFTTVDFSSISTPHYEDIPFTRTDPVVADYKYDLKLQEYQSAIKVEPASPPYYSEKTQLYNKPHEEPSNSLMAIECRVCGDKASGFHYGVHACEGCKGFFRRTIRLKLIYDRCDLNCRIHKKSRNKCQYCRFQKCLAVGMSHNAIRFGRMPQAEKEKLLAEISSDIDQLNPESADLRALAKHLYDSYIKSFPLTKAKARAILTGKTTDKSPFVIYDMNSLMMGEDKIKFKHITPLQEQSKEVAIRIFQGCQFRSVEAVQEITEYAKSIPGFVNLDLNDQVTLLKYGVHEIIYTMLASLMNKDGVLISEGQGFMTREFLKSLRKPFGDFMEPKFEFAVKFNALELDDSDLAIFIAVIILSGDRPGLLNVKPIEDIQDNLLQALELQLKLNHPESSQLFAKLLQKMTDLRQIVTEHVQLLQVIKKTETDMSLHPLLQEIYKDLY
In short: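 Agonist activity was taken from a beta-lactamase reporter (FRET substrate, 1 h at room temperature) in HEK293H cells carrying a PPARg UAS-bla construct. Compounds in DMSO were incubated 17 h at 37C after a 5 h cell pre-incubation.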

[9] = qHTS assay to identify small molecule phospholipidosis (PLD) inducers (AID 1259344; active means well fitted curve in the direction sought with a large enough effect; inconclusive means small, poorly fitted or top-dose-only effect, or another doubt; inactive means no such curve, though single readings can be large; an effect the other way counts as inactive or inconclusive)
In short: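 Cells (HepG2, 900 per well) attach for 4 h, receive LipidTOX Red and compound together, incubate 24 h at 37 C, are fixed 30 min with paraformaldehyde/Hoechst, then imaged at one site per well.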

[10] = target: Nuclear receptor subfamily 1 group I member 2 (Rattus norvegicus) (UniProt Q9R1A7); assay: Rat pregnane X receptor (rPXR) activation by small molecules, qHTS assay (AID 1346983); conditions: rPXR luciferase reporter cells, One-Glo luminescence, 24 h; max activation: stronger effect = higher value; further: nearly all actives have a fitted effect of over 20% in size; further: potency means the concentration at half of the fitted maximal effect
Nuclear receptor subfamily 1 group I member 2 (Rattus norvegicus), sequence (Q9R1A7 whole entry, looked up): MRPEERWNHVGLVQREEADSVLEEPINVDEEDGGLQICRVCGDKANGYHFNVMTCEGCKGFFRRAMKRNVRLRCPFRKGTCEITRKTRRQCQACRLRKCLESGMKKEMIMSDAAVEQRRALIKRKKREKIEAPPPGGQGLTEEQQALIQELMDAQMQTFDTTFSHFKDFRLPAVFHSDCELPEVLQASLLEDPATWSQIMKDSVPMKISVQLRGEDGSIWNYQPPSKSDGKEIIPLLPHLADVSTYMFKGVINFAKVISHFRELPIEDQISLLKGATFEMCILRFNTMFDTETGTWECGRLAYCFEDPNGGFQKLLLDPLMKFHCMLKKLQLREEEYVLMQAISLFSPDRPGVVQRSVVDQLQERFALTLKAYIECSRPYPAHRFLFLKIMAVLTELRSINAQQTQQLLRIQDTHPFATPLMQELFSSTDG
In short: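 Cell-based rPXR luciferase reporter assay, 2,000 cells per well, rested 5hr at 37 C before compound addition in DMSO, then 24 hr at 37 C. One-Glo reagent was added and luminescence read after 30 min at room temperature.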

[11] = target: Nuclear receptor subfamily 1 group I member 2 (Homo sapiens) (UniProt O75469); assay: CYP3A4 induction through human pregnane X receptor (PXR) by small molecules, qHTS assay (AID 1346984); further: nearly all actives have a fitted effect of over 40% in size
In short: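 Read-out is luminescence after One-Glo addition, following a 3 hr, 37C incubation with Luciferin-IPA CYP3A4 substrate (3uM final). Before that, compounds were on DPX-2 cells (HepG2 co-transfected with PXR element plus CYP3A4-promoter luciferase) for 24 hr at 37C.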

[12] = qHTS assay to identify small molecule antagonists of the thyroid receptor (TR) signaling pathway - cell viability counter screen (AID 743064); further: nearly all actives have a fitted effect of over 50% in size; further: potency means the concentration at half of the fitted maximal effect
In short: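 Rat GH3 pituitary tumor cells stably expressing two TR response elements driving luciferase were plated, rested 4 h, then dosed with library compounds and T3 (1 nM final). After 23.5 h at 37 °C, CellTiter-Fluor was added for 30 min and fluorescence recorded.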

[13] = target: Estrogen receptor (Homo sapiens) (UniProt P03372); assay: qHTS assay to identify small molecule antagonists of the estrogen receptor alpha (ER-alpha) signaling pathway (AID 743069; active means well fitted curve in the direction sought with a large enough effect in the signal ratio in the repeat runs, not every such curve was filed as active; inconclusive means weak or mixed curves, or effect the other way; inactive means no such curve, though single readings can be large or run the other way; the % refers to the signal ratio)
Estrogen receptor (Homo sapiens), sequence (P03372 whole entry, looked up): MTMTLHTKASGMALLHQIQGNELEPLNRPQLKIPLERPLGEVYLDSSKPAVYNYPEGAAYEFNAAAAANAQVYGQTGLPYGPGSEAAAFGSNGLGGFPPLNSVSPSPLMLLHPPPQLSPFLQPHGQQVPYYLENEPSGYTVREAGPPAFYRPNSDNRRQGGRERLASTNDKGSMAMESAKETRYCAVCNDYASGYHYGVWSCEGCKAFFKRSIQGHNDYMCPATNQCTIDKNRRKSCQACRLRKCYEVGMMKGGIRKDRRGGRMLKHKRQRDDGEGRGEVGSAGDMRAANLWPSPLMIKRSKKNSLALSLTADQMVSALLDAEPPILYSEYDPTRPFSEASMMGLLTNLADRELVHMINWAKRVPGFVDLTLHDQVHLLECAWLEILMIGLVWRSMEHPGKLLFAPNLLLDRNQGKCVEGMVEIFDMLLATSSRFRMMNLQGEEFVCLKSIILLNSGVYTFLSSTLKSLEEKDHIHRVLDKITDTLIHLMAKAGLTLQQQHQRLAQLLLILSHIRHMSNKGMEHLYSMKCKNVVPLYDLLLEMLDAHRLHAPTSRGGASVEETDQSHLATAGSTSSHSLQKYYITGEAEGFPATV
In short: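 Screening used a UAS-driven beta-lactamase reporter integrated into HEK293 cells expressing ER-alpha, stimulated with 17beta-estradiol alongside test compounds over 18 hr at 37C; signal came from LiveBLAzer B/G FRET fluorescence.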

[14] = qHTS assay to identify small molecule antagonists of the estrogen receptor alpha (ER-alpha) signaling pathway using the BG1 cell line (AID 743080; calls by dose curve;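 further: BG1 cells stimulated with 17beta-estradiol alongside compound; nearly all actives have a fitted effect of over 25% in size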)
In short: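 Readout is ONE-Glo luminescence, taken 30 min at room temperature after reagent addition, preceded by a CellTiter-Fluor viability read; BG1-Luc-4E2 cells had received compound and 17beta-estradiol for 21.5 h at 37 C.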

[15] = target: Nuclear receptor subfamily 1 group I member 2 (Homo sapiens) (UniProt O75469); assay: Human pregnane X receptor (PXR) activation by small molecules, qHTS assay (AID 1346985); further: nearly all actives have a fitted effect of over 40% in size; further: potency means the concentration at half of the fitted maximal effect
In short: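 DPX-2 cells (HepG2 co-transfected with a PXR response element and a CYP3A4-promoter luciferase construct) were seeded at 2,000 per well, rested 5 hr at 37C, then exposed to DMSO-dissolved compounds for 24 hr. Activation was read as luciferase luminescence.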

[16] = target: Estrogen receptor (Homo sapiens) (UniProt P03372); assay: qHTS assay to identify small molecule agonists of the estrogen receptor alpha (ER-alpha) signaling pathway (AID 743075; calls by dose curve; further: potency means the concentration at half of the fitted maximal effect)
[17] = target: Estrogen receptor (Homo sapiens) (UniProt P03372); assay: qHTS assay to identify small molecule agonists of the estrogen receptor alpha (ER-alpha) signaling pathway using the BG1 cell line (AID 743079); conditions: BG1Luc4E2 cells, ERE-luciferase agonist, 22 h; activation: at 70.3 µM (top of the series); further: nearly all actives have a fitted effect of over 20% in size; further: potency means the concentration at half of the fitted maximal effect

Structure (SMILES): CCCOc1ccc2nc(NC(=O)OC)sc2c1
- Potency [1]: 2370 nM (active)
- Potency [2]: inactive
- Potency [3]: inactive
- Potency [4]: inactive
- Potency (Aromatase (Homo sapiens)): inactive
- Potency [5]: inactive
- Potency [6]: 4220 nM (active)
- Potency [7]: inactive
- Potency [8]: inactive
- Potency [9]: inactive
- Potency [10]: 2510 nM (active)
- Potency [11]: inactive

Structure (SMILES): CCC(Cc1c(I)cc(I)c(O)c1I)C(=O)O (stereo unspecified)
- Potency [12]: inactive
- Potency [1]: inactive
- Potency [2]: inactive
- Potency [13]: inactive
- Potency [3]: inactive
- Potency [14]: inactive
- Potency [4]: inactive
- Potency (Aromatase (Homo sapiens)): inactive
- Potency [5]: inactive
- Potency [7]: inactive
- Potency [9]: inactive
- max activation [10]: -2.63%
- Potency [15]: inactive

Structure (SMILES): CN(C)C=Nc1c(I)cc(I)c(CCC(=O)O)c1I
- Potency [12]: inactive
- Potency [1]: inactive
- Potency [2]: inactive
- Potency [13]: inactive
- Potency [3]: inactive
- Potency [16]: inactive
- Potency [17]: inactive
- Potency [14]: inactive
- Potency [4]: inactive
- Potency (Aromatase (Homo sapiens)): inactive
- Potency [5]: inactive
- Potency [6]: inactive
- Potency [7]: inactive
- Potency [9]: inactive
- max activation [10]: -2.71%
- Potency [15]: 14100 nM (active)

Structure (SMILES): COc1cc2c(cc1OC)[C@@H](c1ccccc1)CN(C)CC2
- Potency [12]: inactive
- Potency [2]: inactive
- Potency [3]: inactive
- Potency [16]: inactive
- Potency [17]: inactive
- Potency [14]: inactive
- Potency [4]: inactive
- Potency [5]: inactive
- Potency [6]: inactive
- Potency [9]: inactive
- max activation [10]: 1.99%
- Potency [11]: inactive

Structure (SMILES): C[C@]12CC[C@@H]3c4ccc(OC(=O)c5ccccc5)cc4CC[C@H]3[C@@H]1CC[C@@H]2O
- Potency [12]: inactive
- Potency [1]: inactive
- Potency [2]: inactive
- Potency [3]: inactive
- Potency [16]: 0.7 nM [inconclusive] (active)
- activation [17]: 82.8% (active)
- Potency [4]: inactive
- Potency (Aromatase (Homo sapiens)): inactive
- Potency [5]: inactive
- Potency [6]: inactive
- Potency [7]: inactive
- Potency [8]: inactive
- Potency [9]: inactive
- max activation [10]: -1.5%
- Potency [15]: inactive

Structure (SMILES): COC(=O)[C@@H](N)CS
- Potency [12]: inactive
- Potency [1]: inactive
- Potency [2]: inactive
- Potency [13]: inactive
- Potency [3]: inactive
- Potency [16]: inactive
- Potency [17]: 26600 nM (active)
- Potency [14]: inactive
- Potency [4]: inactive
- Potency (Aromatase (Homo sapiens)): inactive
- Potency [5]: inactive
- Potency [6]: inactive
- Potency [7]: inactive
- Potency [8]: inactive
- Potency [9]: inactive
- max activation [10]: 0.531%
- Potency [15]: inactive

Structure (SMILES): O=C(Cc1cccs1)N[C@@H]1C(=O)N2C(C(=O)[O-])=C(C[n+]3ccccc3)CS[C@H]12
- Potency [12]: inactive
- Potency [1]: inactive
- Potency [2]: inactive
- Potency [13]: inactive
- Potency [3]: inactive
- Potency [16]: inactive
- Potency [17]: inactive
- Potency [14]: inactive
- Potency [4]: inactive
- Potency (Aromatase (Homo sapiens)): inactive
- Potency [5]: inactive
- Potency [7]: inactive
- Potency [9]: inactive
- max activation [10]: -1.81%
- Potency [15]: inactive

Structure (SMILES): CC(=O)N(CC(C)C(=O)O)c1c(I)cc(I)c(N)c1I (stereo unspecified)
- Potency [12]: inactive
- Potency [1]: inactive
- Potency [2]: inactive
- Potency [13]: inactive
- Potency [3]: inactive
- Potency [16]: inactive
- Potency [17]: inactive
- Potency [14]: inactive
- Potency [4]: inactive
- Potency (Aromatase (Homo sapiens)): inactive
- Potency [5]: inactive
- Potency [6]: inactive
- Potency [7]: inactive
- Potency [8]: inactive
- Potency [9]: inactive
- max activation [10]: -1.91%
- Potency [15]: inactive

Structure (SMILES): CNC(=O)[C@H](Cc1c[nH]c2ccccc12)NC(=O)[C@@H](CC(=O)NO)CC(C)C
- Potency [12]: 1680 nM (active)
- Potency [1]: inactive
- Potency [2]: inactive
- Potency [3]: inactive
- Potency [4]: 2660 nM (active)
- Potency [7]: 596 nM (active)
- Potency [9]: inactive
- max activation [10]: 15%
- Potency [15]: inactive

Structure (SMILES): CC[C@@H](C(=O)[C@@H](C)[C@@H](O)[C@H](C)[C@@H]1O[C@@H]([C@@H](CC)C(=O)O)CC[C@@H]1C)[C@H]1O[C@]2(C=C[C@@H](O)[C@]3(CC[C@@](C)([C@H]4CC[C@](O)(CC)[C@H](C)O4)O3)O2)[C@H](C)C[C@@H]1C
- Potency [12]: 668 nM (active)
- Potency [1]: 668 nM (active)
- Potency (Aromatase (Homo sapiens)): inactive
- Potency [5]: inactive
- Potency [6]: inactive
- Potency [7]: inactive
- Potency [9]: inactive
- max activation [10]: -12.1%
- Potency [15]: inactive

Structure (SMILES): CCC(=O)NCCC1CCc2ccc3c(c21)CCO3 (stereo unspecified)
- Potency [12]: inactive
- Potency [2]: inactive
- Potency [3]: inactive
- Potency [16]: inactive
- Potency [17]: 4220 nM (active)
- Potency [4]: inactive
- Potency (Aromatase (Homo sapiens)): inactive
- Potency [5]: inactive
- Potency [6]: inactive
- Potency [7]: inactive
- Potency [8]: inactive
- Potency [9]: inactive
- max activation [10]: -2.75%
- Potency [15]: 28200 nM (active)

Structure (SMILES): COc1ccc(C2(C#N)CCC(C(=O)O)CC2)cc1OC1CCCC1 (stereo unspecified)
- Potency [12]: inactive
- Potency [1]: inactive
- Potency [2]: inactive
- Potency [13]: inactive
- Potency [3]: inactive
- Potency [16]: inactive
- Potency [17]: 29800 nM (active)
- Potency [14]: inactive
- Potency [4]: inactive
- Potency (Aromatase (Homo sapiens)): inactive
- Potency [5]: inactive
- Potency [7]: inactive
- Potency [9]: inactive
- Potency [11]: inactive
- Potency [15]: inactive

Structure (SMILES): CO[C@@H]1[C@@H](O[C@@H]2O[C@H](C)[C@@H](O[C@H]3C[C@@](C)(O)[C@@H](O)[C@H](C)O3)[C@H](N(C)C)[C@H]2O)[C@@H](CC=O)C[C@@H](C)[C@@H](O[C@@H]2CC[C@H](N(C)C)[C@@H](C)O2)/C=C/C=C/C[C@@H](C)OC(=O)C[C@H]1O
- Potency [13]: inactive
- Potency [3]: inactive
- Potency [16]: inactive
- Potency [17]: inactive
- Potency [14]: inactive
- Potency [4]: inactive
- Potency (Aromatase (Homo sapiens)): inactive
- Potency [5]: inactive
- Potency [7]: inactive
- Potency [8]: inactive
- Potency [9]: inactive
- max activation [10]: -4.61%
